According to PubChem BioAssay (NCATS):
Results filed as inconclusive are left out. Active and inactive are the calls of the source. The call rests on the fitted dose curve; in most records, active means well fitted curve in either direction with a large enough effect (not every such curve was filed as active); inconclusive means small, poorly fitted or top-dose-only effect, or another doubt; inactive means flat fitted curve, though single readings scatter.

test: NFAT Signaling Pathway (AID 444); conditions: Jurkat NFAT-bla M1, carbachol, beta-lactamase ratio, 5 h; at 7.69 µM (top of the series)
From the text: NCGC Assay Overview: The nuclear factor of activated T cells (NFAT) family of transcription factors has been found primarily in most immune system cells and some other non-immune cells. NFAT plays the immunomodulatory role, primarily in T-cell activation and differentiation. NFAT target genes are also involved in the regulation of apoptosis and differentiation in non-immune cell types. The NFAT sequence was engineered to the upstream of the ?-lactamase reporter gene and transfected into Jurkat cells with co-transfection of muscarinic receptor1 [provided by Invitrogen Corp]. When an extracellular stimulus, such as carbachol, binds to the GPCR M1 receptor, it stimulates a signaling cascade that activates NFAT response element and ?-lactamase expression by phosphorylating the NFAT binding protein. This cell based ?-lactamase reporter gene assay can accurately monitor any changes occurring along the NFAT pathway, and can be used for screening small molecule inhibitor or activator upon activation by carbachol EC50 concentration. A small molecular library were screened in a titration series resulting in AC50s (can be either IC50s or EC50s).
NCGC Assay Protocol Summary: The cells were prepared in RPMI 1640 medium containing 0.1% dialyzed FBS and 25 mM HEPES at 1.6 x 10^6cell/ml. The assay was performed in 1536-well plate format as follows: 5 ul of cell preparation 23 nl of compounds 1ul of carbachol (final concentration 1 uM) Briefly centrifuge the plates and incubate at 37 °C for 5 hours 1 ul of CCF4 dye mixture Incubate the plates at RT for 1 hour Read the plate in EnVision plate reader (Ex= 405nm, and Em1=460nm and Em2=530nm). The %Activity was determined from the ratio of 460nm/530nm. Data normalization and AC50 calculations were accomplished using GeneData software.
On the % scale 0 is the no-effect control and ±100 the full control effect.

| SMILES | activity change, negative = inhibition |
| --- | --- |
| c1cc(CN2CCC3(CCNCC3)CC2)ccn1 | -8.56% (inactive) |
| CN1CCCC2(CCN(C(=O)c3csnn3)CC2)C1 | -27.8% (inactive) |
| c1ccc(N2CCCC3(CCNCC3)C2)cc1 | -13.8% (inactive) |
| N#Cc1cccc(NC(=O)N2CC[C@@]3(CCCN(C(=O)Oc4ccccc4)C3)C2)c1 | -14.8% (inactive) |
| Cc1noc(C)c1C(=O)N1CCC[C@@]2(CCN(CC(C)C)C2)C1 | 12.5% (inactive) |
| O=C(c1ccncc1)N1CCC[C@@]2(CCN(Cc3nccs3)C2)C1 | 5.07% (inactive) |
| CS(=O)(=O)N1CCC2(CC1)CN(Cc1ccncc1)C2 | 6.37% (inactive) |
| C[N+]1([O-])[C@@H]2CC(OC(=O)[C@@H](CO)c3ccccc3)C[C@@H]1[C@H]1O[C@H]12 (stereo not given in full) | -78.2% (active) |
| CN1CCN(c2ncc3ncc(=O)n(C)c3n2)CC1 | 11.5% (inactive) |
| O=C1NC(=S)NC(=O)C1=Cc1cccc2cc3ccccc3cc12 | -8.51% (inactive) |
| CC(C)CN1CCC2(CC1)CCN(S(C)(=O)=O)CC2 | 6.76% (inactive) |
| O=C(Oc1ccccc1)N1CCC[C@@]2(CCN(C(c3ccccc3)c3ccccc3)C2)C1 | -12.9% (inactive) |
| O=C(Nc1ccccc1)N1CC[C@@]2(CCCN(C(=O)Oc3ccccc3)C2)C1 | 1.93% (inactive) |
| N#Cc1ccc(CN2CC3(CCNCC3)C2)cc1 | -23.5% (inactive) |
| c1cnc(N2CCCC3(CCNCC3)C2)nc1 | -26.8% (inactive) |

same assay, conditions: Jurkat NFAT-bla M1, carbachol, beta-lactamase ratio, 5 h; at 17.2 µM (top of the series)

| SMILES | activity change, negative = inhibition |
| --- | --- |
| C[C@@H]1O[C@H](O[C@@H]2C=C3CC[C@H]4[C@@H](CC[C@]5(C)[C@@H](c6ccc(=O)oc6)CC[C@]45O)[C@@]3(C)CC2)[C@@H](O)[C@H](O)[C@@H]1O | -39.6% (active) |
| C[C@H]1[C@@H](O)[C@@H](C)/C=C\C=CCC\C=C/C=C\C=C/C=C[C@@H](O[C@H]2O[C@@H](C)[C@@H](O)[C@@H](N)[C@@H]2O)C[C@@H]2O[C@@](O)(C[C@@H](O)[C@H]2C(=O)O)C[C@@H](O)[C@@H](O)CC[C@@H](O)C[C@@H](O)C[C@@H](O)CC(=O)O[C@H]1C | 1.26% (inactive) |
| CN(C)[C@@H]1C(=O)C(C(N)=O)=C(O)[C@]2(O)C(=O)C3=C(O)c4c(O)ccc(Cl)c4[C@](C)(O)[C@H]3C[C@@H]12 | -5.59% (inactive) |
| CCC[C@@](C)(COC(N)=O)COC(=O)NC(C)C | -5.77% (inactive) |
| CN1CCc2cc3c(cc2[C@@H]1[C@@H]1OC(=O)c2c1ccc1c2OCO1)OCO3 | 4.41% (inactive) |
| CCN1C[C@@]2(COC)CC[C@H](O)[C@@]34[C@@H]2C[C@@H]([C@@H]13)[C@]1(O)C[C@@H](OC)C2C[C@H]4[C@H]1[C@H]2OC(C)=O | -14.2% (inactive) |
| N[C@H]1C[C@H]1c1ccccc1 | -3.83% (inactive) |
| CN(C)C(=O)Oc1cc(OC(=O)N(C)C)cc([C@@H](O)CNC(C)(C)C)c1 | -23.9% (inactive) |
| CN1[C@@H]2CCC[C@H]1CC(=O)C2 | -4.22% (inactive) |
| C[C@H]1CC[C@@]2(NC1)O[C@@H]1C[C@H]3[C@@H]4CC[C@@H]5C[C@@H](O)CC[C@@]5(C)[C@@H]4CC[C@]3(C)[C@@H]1[C@@H]2C | 1.76% (inactive) |
| CC[C@H]1CN2CC[C@@H]1C[C@H]2[C@@H](O)c1ccnc2ccc(OC)cc12 | -20.4% (inactive) |
| C[N+]1([O-])[C@@H]2CC(OC(=O)[C@@H](CO)c3ccccc3)C[C@@H]1[C@H]1O[C@H]12 (stereo not given in full) | -52.1% (active) |
| C#CCN(C)[C@@H](C)Cc1ccccc1 | -14.3% (inactive) |
| CCN1C[C@]2(C)CC[C@H](OC)[C@@]34[C@@H]2[C@H](OC(C)=O)[C@]2(OCO[C@@]25C[C@@H](OC)[C@@H]2C[C@@]3(O)[C@H]5[C@@H]2OC)[C@H]14 | -4.41% (inactive) |
| C[C@@H]1O[C@H](O[C@H]2C[C@@H](O)[C@@]3(CO)[C@H]4[C@@H](O)C[C@]5(C)[C@@H](C6=CC(=O)OC6)CC[C@]5(O)[C@H]4CC[C@]3(O)C2)[C@@H](O)[C@H](O)[C@@H]1O | -76.3% (active) |
| CO[C@H]1C=C2CCN(C)[C@@H]2[C@@H]2c3cc4c(cc3C(=O)O[C@H]21)OCO4 | 8.91% (inactive) |
| CC(C)(C)NC[C@H](O)c1cc(Cl)c(N)c(Cl)c1 | -7.65% (inactive) |
| C=C[C@H]1CN2CC[C@@H]1C[C@H]2[C@@H](O)c1ccnc2ccccc12 | -25.9% (inactive) |
| CN(C)[C@@H]1C(=O)C(C(N)=O)=C(O)[C@]2(O)C(=O)C3=C(O)c4c(O)cccc4[C@@](C)(O)[C@H]3[C@H](O)[C@@H]12 | -3.39% (inactive) |
| CS(=N)(=O)CC[C@@H](N)C(=O)O (stereo not given in full) | -1.86% (inactive) |

same assay, conditions: Jurkat NFAT-bla M1, carbachol, beta-lactamase ratio, 5 h; at 38 µM (top of the series)

| SMILES | activity change, negative = inhibition |
| --- | --- |
| CCC[C@@](C)(COC(N)=O)COC(=O)NC(C)C | -2.28% (inactive) |
| CN1CCc2cc3c(cc2[C@@H]1[C@@H]1OC(=O)c2c1ccc1c2OCO1)OCO3 | -4.78% (inactive) |
| CCCN(CCC)C(=O)Cc1c(-c2ccc(Cl)cc2)nc2c(Cl)cc(Cl)cn12 | 7.25% (inactive) |
| C#CCN(C)[C@@H](C)Cc1ccccc1 | -2.85% (inactive) |
| CS(=N)(=O)CC[C@@H](N)C(=O)O (stereo not given in full) | 4.5% (inactive) |
